High-throughput results as filed in PubChem BioAssay.
Shown is part of a subset that was picked to be rich in hits.
MARV entry inh: Marburg virus entry inhibition. Marburg virus pseudotyped entry inhibition, cell reporter. Potency, µM (highest dose often 37.8 µM), without a hit: at the highest dose activity change, negative = inhibition, actives largely listed as inhibitors. 300,000 tested, 1.8% active; calls by dose curve; tested in HEK293 cells; further: potency means the concentration at half of the fitted maximal effect; on the % scale 0 is the no-effect control and ±100 the full control effect
VACV mCherry inh: inhibitors of vaccinia virus infection (mCherry reporter signal); Vaccinia virus mCherry reporter infection, fluorescence; Potency, µM (doses to about 36.5 µM), for inactives: top-dose activity change, negative = inhibition, usual class: inhibitors; 310,000 tested, 0.63% active; AID 720579; calls by dose curve; tested in A549 cells; further: potency means the concentration at half of the fitted maximal effect; on the % scale 0 is the no-effect control and ±100 the full control effect; nearly all actives have a fitted effect of over 35% in size
Cycloheximide cs: counter-screen for Shiga toxin inhibitors: cycloheximide protein synthesis inhibition. cell reporter, cycloheximide protein synthesis inhibition counterscreen. max response, %. 300,000 tested, 12% active. AID 2314; in the data active means max response mostly above about 13%, no sharp cut-off; inactive means mostly below about 14%; further: read at 38.3 µM for the half of the compounds with a filed dose; 0% is about no effect
Shiga toxin inh: blocks Shiga toxin action in Vero cells | Vero cells, Shiga toxin protein synthesis inhibition reporter | inhibition, % at 38.7 µM | 290,000 tested, 9.2% active | AID 2315; in the data active means inhibition mostly above about 28%, no sharp cut-off; inactive means mostly below about 43%; further: 0% is about no effect
LASV entry inh: inhibitors of Lassa virus binding or cell entry | Lassa virus pseudotype entry inhibition, cell reporter | Potency, µM (titrated, usually from 37.9 µM), inactives show top-dose activity change, negative = inhibition, actives largely listed as inhibitors | 300,000 tested, 1.2% active | AID 540256; calls by dose curve; tested in HEK293 cells; further: potency means the concentration at half of the fitted maximal effect; on the % scale 0 is the no-effect control and ±100 the full control effect; nearly all actives have a fitted effect of over 50% in size
Vaccinia Venus: inhibitors of vaccinia virus (Venus reporter); Vaccinia virus Venus reporter expression, fluorescence; Potency, µM (highest dose often 36.5 µM), without a hit: at the top dose activity change, negative = inhibition, actives largely listed as inhibitors; 330,000 tested, 0.46% active; AID 720580; calls by dose curve; tested in A549 cells; further: potency means the concentration at half of the fitted maximal effect; on the % scale 0 is the no-effect control and ±100 the full control effect; nearly all actives have a fitted effect of over 30% in size
Numbers without * were called inactive; i = inactive; u = inconclusive; x = not tested or not shown; + = active, no number; [ ] = another dose, or the depositor's remark.

SMILES	MARV entry inh	VACV mCherry inh	Cycloheximide cs	Shiga toxin inh	LASV entry inh	Vaccinia Venus
CC(C)NC(=S)N/N=C/c1cccnc1	u	i	-3	-14	u	19%
CC(C)(C)c1ccc2c(c1)OC(C(=O)N/N=C\c1ccccn1)CO2 (stereo unspecified)	14%	i	9	42	-23%	-14%
O=C(COc1ccc(S(=O)(=O)NCc2ccccc2)cc1)NCc1cccnc1	12%[46.1 µM]	-9%	-4	-13	x	-2%
Cc1cc(C)n(-c2ccnc3cc(Cl)ccc23)n1	x	i	18*	-2	x	-4%
O=S(=O)(c1cccc(-c2nc3ccccc3s2)c1)N1CCOCC1	-20%	x	14	2	0%	x
CC(Sc1nnnn1C)C(=O)Nc1ccc(N2CCOCC2)cc1 (stereo unspecified)	26%	x	7	28	6%	x
Cc1ccc(C(=O)Nc2ccc(C(=O)/C=C/c3cccs3)cc2)cc1	-17%	x	52*	73*	u	x
CCOC(=O)/C=C1\Nc2ccccc2OC1=O	-7%	-24%	21*	11	1%	-19%
O=C(NCC1Cc2cccc(-c3ncccn3)c2O1)c1cccc(-c2ccccc2F)c1 (stereo unspecified)	x	25%	x	x	x	33%
CCc1ccc(NC(=O)NCCc2c(C)nn(C)c2C)cc1	x	-1%	x	x	u	11%
COc1ccc(Cl)cc1NC(=O)CCc1nnc2ccc(N3CCN(C)CC3)nn12	x	i[7.34 µM]	10	3	x	0%[7.34 µM]
CCOC(=O)CCNC(=O)N1CCCC(Cc2ccccc2)(C(=O)OCC)C1 (stereo unspecified)	x	x	-3	-4	x	x
O=C(Nc1cccc2ccccc12)c1cnn2c1NC(=C1CC1)C=C2C(F)F	x	-7%	x	x	x	-14%
Cc1cccc(N(Cc2ccccc2)C(=O)c2ccc(F)c(S(=O)(=O)N3CCOCC3)c2)c1	11µM*	-1%	x	x	-27%	-16%
Cc1cccc(N2CCN(C(=O)CCNS(=O)(=O)c3ccc4c(c3)CCC(=O)N4)CC2)c1C	u	x	-3	12	6.5µM*	x
CCOC(=O)c1ccc(NC(=S)NC2CCCC2)cc1	24%	-10%	22*	+	7%	-14%
Cc1cc(OC(C)C(=O)N(Cc2ccc(N(C)C)cc2)Cc2ccco2)ccc1Cl (stereo unspecified)	1%[46.1 µM]	-16%	x	x	-4%[46.1 µM]	-7%
COc1cccc(NC(=O)Nc2ccc(Cc3ccncc3)cc2)c1	u	-18%	9	42	-7%	-24%
CC(C)n1cnc2cc(NCc3ccccn3)ccc21	2%	x	72*	70*	1%	x
COc1cccc(Oc2ccc(N/C=C/C(=O)C(C)(C)C)cc2)c1	u	u	45*	28*	u	-29%
CCc1c(C)nc2cc(-c3cc(OC)cc(OC)c3)nn2c1N1CCCC1	3.7µM*	-14%	-4	-10	-25%	-21%
CCCN1CNc2c(c(=O)[nH]c(=S)n2CCc2cccc(OC)c2OC)C1	x	-13%	x	x	x	-7%
COC(=O)c1sccc1NC(=O)c1ccc(OC)c([N+](=O)[O-])c1	-15%	-10%	-1	-3	5%	-9%
COc1ccccc1-n1ccn(CC(=O)Nc2ccc(C)cc2Cl)c(=O)c1=O	18%	-7%	x	x	u	-7%
CC(=O)Oc1ccc(C23CC4CC(CC(C4)C2)C3)cc1C(=O)O	x	x	-3	37*	x	x
SMILES	MARV entry inh	VACV mCherry inh	Cycloheximide cs	Shiga toxin inh	LASV entry inh	Vaccinia Venus
Cc1nnc(SCC(=O)Nc2ccc(Oc3ccccc3)cc2)n1N	17%	-1%	0	-17	-16%	-14%
COc1ccc(CCNC(=O)Cn2c(=O)n(-c3ccc(C)c(C)c3)c(=O)c3c(C)c(C)sc32)cc1OC	12%[46.1 µM]	-1%	x	x	3%[46.1 µM]	-6%
COc1ccccc1CNC(=O)c1ccc2c(c1)N(Cc1c(F)cccc1Cl)C(=O)CS2	u	-17%	x	x	u	-15%
CCn1ncc(/C=C/C(=O)c2ccccc2)c1C	18%	-18%	45*	+	4%	-11%
CCOC(=O)c1nn(-c2ccc([N+](=O)[O-])cc2)cc1O	x	x	31*	46*	x	x
COc1ccc(Br)cc1/C=N/n1nnnc1N	x	x	-9	-10	x	x
CC(=O)c1ccc(NC(=O)COC(=O)c2ccc(F)cc2F)cc1	21%[46.1 µM]	-7%	13*	32	8%	4%
COc1ccc(CCNC(=O)CSc2nc(C)nc3sccc23)cc1OC	u	-12%	-1	-3	-1%[46.1 µM]	-9%
CCN(CC)c1ccc(/C=N/NC(=O)Cc2cccs2)c(O)c1	16µM*	6.3µM*	32*	78*	3.2µM*	u
OCC1(CCOc2ccccc2)CCN(Cc2ccc(OC(F)F)cc2)CC1	u	-13%	2	-7	-14%[46.1 µM]	-26%
Cc1ccc(NC(=O)N(C)C)cc1Cl	x	x	11*	14	x	x
Cc1ccc2oc(C(=O)N(Cc3ccncc3)CC3CCCO3)c(C)c2c1 (stereo unspecified)	-18%	-4%	35*	54*	4%	-14%
CCOC(=O)Nc1nnc(-c2ccccc2OC)s1	18%	x	21*	33*	-2%	-11%
CC(C)(C)c1ccc(OCC(=O)NCC2(N3CCOCC3)CCCCC2)cc1	u	-25%	x	x	u	-20%
COc1ccc(C/C(C)=N/NC(=S)Nc2ccccc2F)cc1	13%[46.1 µM]	-6%	54*	91*	u	-7%
CCc1cccc(C)c1NC(=O)CCn1nc(C)c2c(C)n(-c3ccccc3)nc2c1=O	x	-28%	x	x	19%[46.1 µM]	-24%
O=C(/C=C/NNC(=O)c1ccc(Br)cc1)c1ccccc1	u	-17%	32*	84*	u	-16%
O=C(N1CCc2cc(S(=O)(=O)NC[C@H]3O[C@@H](n4ccc(=O)[nH]c4=O)[C@H](O)[C@@H]3O)ccc2C1)C(F)(F)F	x	-12%	x	x	x	-1%
O=C(Nc1ccccc1)c1cc2ccccc2s1	u	i	x	x	u	-18%
CC(C)(C)c1ccc(NC(=O)C(=O)C2C(=O)Nc3ccccc32)cc1 (stereo unspecified)	x	i	32*	49*	x	-21%
CC(C)(C)NCCOc1ccc2ccccc2c1	u	x	4	-6	-3%	x
CC(C)n1nnnc1SCC(=O)Nc1ccc2c(c1)OCO2	u	x	26*	70*	u	x
Cc1nc(C)c(-c2csc(N)n2)s1	-1%	-7%	-1	-10	13%	-14%
OC(COc1ccc2cc(Br)ccc2c1)CN1CCCC1 (stereo unspecified)	8.2µM*	x	46*	77*	0%	x
COc1ccc(-c2cc(C(=O)N3CCC4(CC3)OCCO4)c3ccccc3n2)cc1	x	x	25*	39	x	x
CC(=O)Nc1ccc(NC(=O)C2CCCN2S(=O)(=O)c2ccc3c(c2)CCCC(=O)N3)cc1 (stereo unspecified)	x	-4%	x	x	15%[46.1 µM]	2%
